SMILES strings stand for the structures. Compounds without any hit were thinned out: in the full panel of roughly 79,000, 15% have a hit. Values without a mark were called inactive. Activity calls are given as the source filed them. Rule as the data show it: active = growth inhibition above about 70%; inactive = the rest.

The nature of experiment [1]: NCI Yeast Anticancer Drug Screen. Data for the rad50 strain (AID 155).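 Also: 0% = growth of vehicle-only cultures of the same strain.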 Particulars: S. cerevisiae rad50 strain growth inhibition, active compounds read high. The procedure, abridged: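 Compounds were tested on a yeast strain with an engineered DNA damage repair alteration; the reported value is growth inhibition normalised to vehicle treatment.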
Experiment [2] is described as follows: NCI Yeast Anticancer Drug Screen. Data for the mec2-1 strain (AID 157). The conditions noted are these: S. cerevisiae mec2-1 strain, active compounds read high. The method in brief:
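Strain: mec2-1 (DNA repair/cell cycle alteration). Compound exposure, then growth measured; inhibition expressed relative to vehicle.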

Experiment [3] can be described thus: NCI Yeast Anticancer Drug Screen. Data for the sgs1 mgt1 strain (AID 161).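 Also: 0% = growth of cultures given vehicle only.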 The conditions noted are these: S. cerevisiae sgs1 mgt1 strain, active compounds read high. The method in brief: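 Read-out: growth inhibition vs vehicle controls. Cells: mutant yeast strain deficient in DNA damage repair.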
A short description of experiment [4]: NCI Yeast Anticancer Drug Screen. Data for the cln2 rad14 strain (AID 165).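 Also: 0% = growth equal to vehicle treated cultures.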 The conditions noted are these: S. cerevisiae cln2 rad14 strain, active compounds read high. The procedure, abridged: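 Compounds are applied to the cln2 rad14 yeast strain, and growth is then compared with that of vehicle-treated cultures to give inhibition.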
Experiment [5] can be described thus: NCI Yeast Anticancer Drug Screen. Data for the bub3 strain (AID 167). Particulars: S. cerevisiae bub3 mutant strain, active compounds read high. The method in brief:
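Growth of a checkpoint-deficient yeast mutant is measured after compound exposure. Values represent inhibition relative to vehicle.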

Experiment [6] is described as follows: NCI Yeast Anticancer Drug Screen. Data for the mlh1 rad18 strain (AID 175). The conditions noted are these: S. cerevisiae mlh1 rad18 strain growth inhibition, active compounds read high. The method in brief:
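Read-out is yeast growth inhibition, calculated against vehicle-only controls. The compound was applied to a strain engineered with DNA damage repair alterations.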

[7] abbreviates: at 5.0 µM (retest, dose inferred, filed as 0.5).
Where [8] appears, read: at 50.0 µM (retest, dose inferred, filed as 5.0).

Take `CC1(C)CCCC12C=NCC2` (stereo not given): the growth inhibition in experiment [1] (setting [7]) is 2%; in experiment [1] (setting [8]), 16%; in experiment [1] (at 50.0 µM), 17.8%; in experiment [2] (setting [7]), -2%; in experiment [2] (setting [8]), 18%; in experiment [2] (at 50.0 µM), -1.15%. The growth inhibition is -1% in experiment [3] (setting [7]); 11% in experiment [3] (setting [8]); 31.9% in experiment [3] (at 50.0 µM); 1% in experiment [4] (setting [7]); 1% in experiment [4] (setting [8]); -3.95% in experiment [4] (at 50.0 µM). The growth inhibition in experiment [5] (setting [7]) was 2%; in experiment [5] (setting [8]) it was 10%; in experiment [5] (at 50.0 µM) it was 43.1%; in experiment [6] (setting [7]) it was -28%; in experiment [6] (setting [8]) it was 27%; in experiment [6] (at 50.0 µM), 22.9%.
Turning to `O=c1nc(NC(c2ccccc2)(c2ccccc2)c2ccccc2)ccn1CCNCCn1ccc(NC(c2ccccc2)(c2ccccc2)c2ccccc2)nc1=O`, the growth inhibition in experiment [1] (setting [7]) was 82% (active); in experiment [1] (setting [8]) it was 96% (active); in experiment [1] (at 50.0 µM), 87.6% (active); in experiment [2] (setting [7]), 52%; in experiment [2] (setting [8]), 97% (active); in experiment [2] (at 50.0 µM), 89% (active). Besides, the growth inhibition in experiment [3] (setting [7]) was 65%; in experiment [3] (setting [8]), 98% (active); in experiment [3] (at 50.0 µM), 91.5% (active); in experiment [4] (setting [7]) it was 34%; in experiment [4] (setting [8]), 97% (active); in experiment [4] (at 50.0 µM), 89.2% (active). For the same compound, the growth inhibition in experiment [5] (setting [7]) is 74% (active); in experiment [5] (setting [8]), 98% (active); in experiment [5] (at 50.0 µM), 91% (active); in experiment [6] (setting [7]), 90% (active); in experiment [6] (setting [8]), 97% (active); in experiment [6] (at 50.0 µM) it was 90% (active).
As to `CC(C)(C)CC(C)(C)c1ccc(O)c(Cl)c1`, the growth inhibition in experiment [1] (setting [7]) is -3%; in experiment [1] (setting [8]) it was 93% (active); in experiment [1] (at 50.0 µM), 99.1% (active); in experiment [2] (setting [7]), -3%; in experiment [2] (setting [8]), 90% (active); in experiment [2] (at 50.0 µM), 76.5% (active). Moreover, the growth inhibition was -2% in experiment [3] (setting [7]); 50% in experiment [3] (setting [8]); 91.2% (active) in experiment [3] (at 50.0 µM); -6% in experiment [4] (setting [7]); 86% (active) in experiment [4] (setting [8]); 49.9% in experiment [4] (at 50.0 µM). The growth inhibition in experiment [5] (setting [7]) was -4%; in experiment [5] (setting [8]) it was 90% (active); in experiment [5] (at 50.0 µM), 78.4% (active); in experiment [6] (setting [7]), -4%; in experiment [6] (setting [8]), 95% (active); in experiment [6] (at 50.0 µM), 99.5% (active).
On to `Cc1cn(C(C#N)=C(C#N)C#N)c2ccccc12`, for which the growth inhibition in experiment [1] (setting [7]) is 0%; in experiment [1] (setting [8]), 25%; in experiment [1] (at 50.0 µM), 14.4%; in experiment [2] (setting [7]), 6%; in experiment [2] (setting [8]), 11%; in experiment [2] (at 50.0 µM), 22.5%. The growth inhibition was -8% in experiment [3] (setting [7]); 32% in experiment [3] (setting [8]); -4.65% in experiment [3] (at 50.0 µM); -2% in experiment [4] (setting [7]); 26% in experiment [4] (setting [8]); -37.4% in experiment [4] (at 50.0 µM). Besides, the growth inhibition in experiment [5] (setting [7]) is -2%; in experiment [5] (setting [8]), -3%; in experiment [5] (at 50.0 µM), 18.2%; in experiment [6] (setting [7]) it was 1%; in experiment [6] (setting [8]), 16%; in experiment [6] (at 50.0 µM), -16.2%.
Take `CC(CN(C)C)C(/C=C/c1ccccc1)=N\NC(=O)c1ccccc1` (stereo not given): the growth inhibition in experiment [1] (setting [7]) is -14%; in experiment [1] (setting [8]) it was 3%; in experiment [1] (at 50.0 µM), 3.15%; in experiment [2] (setting [7]), -7%; in experiment [2] (setting [8]), -7%; in experiment [2] (at 50.0 µM), 13.1%. The growth inhibition in experiment [3] (setting [7]) was -4%; in experiment [3] (setting [8]) it was 3%; in experiment [3] (at 50.0 µM), 3.05%; in experiment [4] (setting [7]) it was -11%; in experiment [4] (setting [8]), -4%; in experiment [4] (at 50.0 µM) it was 3.15%. Further, the growth inhibition in experiment [5] (setting [7]) is -3%; in experiment [5] (setting [8]) it was -11%; in experiment [5] (at 50.0 µM), -18.4%; in experiment [6] (setting [7]), 2%; in experiment [6] (setting [8]) it was 11%; in experiment [6] (at 50.0 µM) it was -3.6%.
`C=C(CN(C)C)C(=O)c1ccccc1Cl`: the growth inhibition is -10% in experiment [1] (setting [7]); 90% (active) in experiment [1] (setting [8]); 90.8% (active) in experiment [1] (at 50.0 µM); -15% in experiment [2] (setting [7]); 80% (active) in experiment [2] (setting [8]); 92.7% (active) in experiment [2] (at 50.0 µM). The growth inhibition is 15% in experiment [3] (setting [7]); 95% (active) in experiment [3] (setting [8]); 92.5% (active) in experiment [3] (at 50.0 µM); -10% in experiment [4] (setting [7]); 25% in experiment [4] (setting [8]); 7.9% in experiment [4] (at 50.0 µM). The growth inhibition in experiment [5] (setting [7]) was -14%; in experiment [5] (setting [8]), 96% (active); in experiment [5] (at 50.0 µM) it was 70.6% (active); in experiment [6] (setting [7]), 46%; in experiment [6] (setting [8]) it was 98% (active); in experiment [6] (at 50.0 µM), 98.1% (active).
`O=C1CCCC/C1=C\c1ccc(Br)cc1`: the growth inhibition in experiment [1] (setting [7]) was 1%; in experiment [1] (setting [8]), 96% (active); in experiment [1] (at 50.0 µM), 80.2% (active); in experiment [2] (setting [7]) it was -21%; in experiment [2] (setting [8]), 99% (active); in experiment [2] (at 50.0 µM), 86.7% (active). In addition, the growth inhibition in experiment [3] (setting [7]) is -28%; in experiment [3] (setting [8]) it was 99% (active); in experiment [3] (at 50.0 µM) it was 90.7% (active); in experiment [4] (setting [7]), 9%; in experiment [4] (setting [8]), 95% (active); in experiment [4] (at 50.0 µM) it was 88.3% (active). Besides, the growth inhibition in experiment [5] (setting [7]) was -55%; in experiment [5] (setting [8]), 99% (active); in experiment [5] (at 50.0 µM), 89.4% (active); in experiment [6] (setting [7]), -17%; in experiment [6] (setting [8]), 99% (active); in experiment [6] (at 50.0 µM), 92.7% (active).
For `O=C1OCCCOC(=O)c2cc(ccc2O)OCC#CC#CCOc2ccc(O)c1c2`, the growth inhibition in experiment [1] (setting [7]) was 2%; in experiment [1] (setting [8]), -6%; in experiment [1] (at 50.0 µM), 12.6%; in experiment [2] (setting [7]) it was -4%; in experiment [2] (setting [8]) it was 19%; in experiment [2] (at 50.0 µM) it was 8.75%. Further, the growth inhibition in experiment [3] (setting [7]) was -1%; in experiment [3] (setting [8]), -3%; in experiment [3] (at 50.0 µM), 16.1%; in experiment [4] (setting [7]), 4%; in experiment [4] (setting [8]), -4%; in experiment [4] (at 50.0 µM), 38.6%. For the same compound, the growth inhibition in experiment [5] (setting [7]) is 2%; in experiment [5] (setting [8]), -6%; in experiment [5] (at 50.0 µM), 86.2% (active); in experiment [6] (setting [7]) it was 0%; in experiment [6] (setting [8]), -4%; in experiment [6] (at 50.0 µM) it was 29.7%.
As for `OC1CCC(COC(c2ccccc2)(c2ccccc2)c2ccccc2)O1` (stereo not given), the growth inhibition in experiment [1] (setting [7]) was -8%; in experiment [1] (setting [8]), 98% (active); in experiment [1] (at 50.0 µM), 98.6% (active); in experiment [2] (setting [7]), 5%; in experiment [2] (setting [8]), 99% (active); in experiment [2] (at 50.0 µM), 98.5% (active). Further, the growth inhibition is -19% in experiment [3] (setting [7]); 99% (active) in experiment [3] (setting [8]); 98% (active) in experiment [3] (at 50.0 µM); 5% in experiment [4] (setting [7]); 98% (active) in experiment [4] (setting [8]); 98.2% (active) in experiment [4] (at 50.0 µM). For the same compound, the growth inhibition in experiment [5] (setting [7]) is 4%; in experiment [5] (setting [8]), 96% (active); in experiment [5] (at 50.0 µM) it was 99% (active); in experiment [6] (setting [7]) it was 0%; in experiment [6] (setting [8]), 99% (active); in experiment [6] (at 50.0 µM), 98.1% (active).
As for `Cc1c(C[n+]2cc3ccccc3cc2/C=N/O)ccc2ccccc12`, the growth inhibition in experiment [1] (setting [7]) was 1%; in experiment [1] (setting [8]) it was 31%; in experiment [1] (at 50.0 µM), 19.1%; in experiment [2] (setting [7]), 3%; in experiment [2] (setting [8]) it was 39%; in experiment [2] (at 50.0 µM), 10.1%. Moreover, the growth inhibition in experiment [3] (setting [7]) is 2%; in experiment [3] (setting [8]), 31%; in experiment [3] (at 50.0 µM), 5.5%; in experiment [4] (setting [7]), -2%; in experiment [4] (setting [8]), -6%; in experiment [4] (at 50.0 µM), -3.1%. Also, the growth inhibition in experiment [5] (setting [7]) is 1%; in experiment [5] (setting [8]), 19%; in experiment [5] (at 50.0 µM), 97.2% (active); in experiment [6] (setting [7]), 1%; in experiment [6] (setting [8]), 37%; in experiment [6] (at 50.0 µM), 16.8%.

The record behind these values is PubChem BioAssay (NCI).
